The structures appear in SMILES notation. “And” between values parts separate entries of the source, which are not always exact repeats. Equal entries are not always repeated. The whole screen tested about 350,000 compounds, of which about 2,100 (0.6%) were called active. About 1% were inconclusive and are not listed.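 Rule for the calls: active = activity change of -60% or lower, but not beyond a set lower limit; inconclusive = change between -60% and -40%, or beyond the set limit; inactive = change above -40%.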 The full list was thinned out, with actives kept by preference. Some compounds were tested as several samples or in several runs, with calls that do not always agree.
% is set by controls: 0 for no effect and ±100 for the full control effect.

Sequence of Relaxin receptor 1 (Homo sapiens) (Q9HBX9 whole entry, looked up): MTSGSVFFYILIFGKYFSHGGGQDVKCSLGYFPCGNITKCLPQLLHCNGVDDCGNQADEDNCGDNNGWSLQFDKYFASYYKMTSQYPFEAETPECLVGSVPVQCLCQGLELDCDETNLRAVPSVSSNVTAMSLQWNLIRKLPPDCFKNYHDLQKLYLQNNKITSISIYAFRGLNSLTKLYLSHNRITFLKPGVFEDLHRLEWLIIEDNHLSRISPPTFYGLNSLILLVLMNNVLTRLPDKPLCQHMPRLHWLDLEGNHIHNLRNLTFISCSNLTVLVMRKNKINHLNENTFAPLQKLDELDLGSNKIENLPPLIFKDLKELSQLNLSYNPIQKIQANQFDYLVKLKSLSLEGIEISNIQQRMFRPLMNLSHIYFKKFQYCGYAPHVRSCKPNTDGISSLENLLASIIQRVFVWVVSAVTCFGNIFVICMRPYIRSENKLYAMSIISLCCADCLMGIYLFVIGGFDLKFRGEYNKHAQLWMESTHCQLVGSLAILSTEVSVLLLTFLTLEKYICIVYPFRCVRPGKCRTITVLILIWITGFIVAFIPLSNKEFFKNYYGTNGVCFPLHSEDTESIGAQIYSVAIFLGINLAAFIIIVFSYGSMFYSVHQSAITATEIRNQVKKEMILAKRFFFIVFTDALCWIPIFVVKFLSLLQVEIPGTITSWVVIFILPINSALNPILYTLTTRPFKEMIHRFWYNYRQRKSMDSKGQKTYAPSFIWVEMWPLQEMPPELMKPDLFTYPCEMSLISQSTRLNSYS

This experiment has as its target Relaxin receptor 1 (Homo sapiens) (UniProt Q9HBX9). The experiment can be described thus: qHTS Assay for Antagonists of the Relaxin Receptor RXFP1. Conditions: HEK293-RXFP1, relaxin-stimulated cAMP HTRF, 30 min; at 57.5 µM; stronger effect = lower value.
As for `CCCc1cc(=O)n2[nH]c(NCc3ccc(CC)cc3)nc2n1`, the activity change, negative = inhibition was -11.6% (inactive).

Regarding `CCCSc1ncc(Cl)c(C(=O)Nc2c(C(=O)Nc3ccccc3)oc3ccccc23)n1`, the activity change, negative = inhibition was 4.58% (inactive).

For the molecule `O=C(CSc1nccn1-c1ccc(F)cc1)Nc1cccc2ccccc12`, the activity change, negative = inhibition was 1.1% (inactive).

Consider `Cc1ccccc1CN1C(=O)c2ccccc2Sc2ccc(C(=O)NCCCN3CCOCC3)cc21`, for which the activity change, negative = inhibition was -22.1% (inactive) and -63.9% (active).

Regarding `CCOC(=O)c1ccc(NC(=O)c2c(NCc3cccc(OC)c3)sc3c2CCC3)cc1`, the activity change, negative = inhibition was -35.6% (inactive).

With `Cc1ccc(C)c(N2CCN(C(=O)Cn3nc(C)c4sc5ccccc5c4c3=O)CC2)c1`, the activity change, negative = inhibition is -3.69% (inactive).

As to `CC(C)(C)NCc1cc(Br)ccc1OC1CCCC1`, the activity change, negative = inhibition is -6.03% (inactive).

Take `CCOC(=O)c1ccc(NC(=O)C2CC(=O)N(c3ccc(C(C)C)cc3)C2)cc1` (stereo not given): the activity change, negative = inhibition is 4.6% (inactive).

Turning to `Cc1c(C)n(Cc2ccc(Cl)cc2)c2ccc(C(=O)N3CCN(c4ccccc4F)CC3)cc12`, the activity change, negative = inhibition is -18.8% (inactive).

As to `CO/N=C(\C(=O)N[C@@H]1C(=O)N2C(C(=O)O)=C(Cn3nnc(C)n3)CS[C@H]12)c1csc(N)n1`, the activity change, negative = inhibition is 10% (inactive).

As for `Cc1ccc(CNC(=O)CCC(=O)N2Cc3ccccc3Oc3ncccc32)cc1`, the activity change, negative = inhibition is 0.223% (inactive).

Turning to `O=C(/C=C/c1cc2c(cc1Br)OCO2)NCc1ccc(Cl)cc1`, the activity change, negative = inhibition was 0.543% (inactive).

Turning to `Cc1c(C)n(Cc2ccc(Cl)cc2)c2ccc(C(=O)NCCc3ccc(S(N)(=O)=O)cc3)cc12`, the activity change, negative = inhibition is -10.3% (inactive).

In the case of `O=C1/C(=C/c2ccc(F)cc2)SC(=S)N1CCCC(=O)N1CCCCC1CCO` (stereo not given), the activity change, negative = inhibition was -99.6% (active).

`COc1ccc(Cl)cc1N(CC(=O)N/N=C/c1ccc(OCC(N)=O)cc1)S(C)(=O)=O`: the activity change, negative = inhibition is -77.6% (active).

Take `CCOc1ccc(N(C(=O)c2snc(C(N)=O)c2N)C(C(=O)NCC2CCCO2)c2c[nH]c3ccccc23)cc1` (stereo not given): the activity change, negative = inhibition was -6.04% (inactive).

As for `COc1cccc(C(c2c(O)cc(C)n(Cc3ccco3)c2=O)N2CCN(c3ccccc3)CC2)c1` (stereo not given), the activity change, negative = inhibition was -4.37% (inactive).

As to `O=C(CC1N=C2c3ccccc3N=C(SCc3ccc(F)cc3)N2C1=O)NCc1cccs1` (stereo not given), the activity change, negative = inhibition was -7.63% (inactive).

For the molecule `CCC(=O)N1CCc2cc(Br)cc(S(=O)(=O)CCC(=O)NCCc3ccc(OC)c(OC)c3)c21`, the activity change, negative = inhibition is -17.8% (inactive).

Regarding `CCOC(=O)c1c(NC(=O)CSc2nnc(CNc3ccc(C)cc3C)o2)sc(C)c1C`, the activity change, negative = inhibition was -10.8% (inactive).

With `O=C(N/N=C/c1ccc(O)c(O)c1)C1c2ccccc2Oc2ccccc21`, the activity change, negative = inhibition was -17.9% (inactive).

Turning to `O=C(NCC(c1ccc(Cl)cc1)N1CCOCC1)c1ccccc1F` (stereo not given), the activity change, negative = inhibition was -0.553% (inactive).

As for `Cc1ccc(C(C(=O)NCC2CCCO2)N(C(=O)c2snc(C(N)=O)c2N)c2ccc(C(C)C)cc2)o1` (stereo not given), the activity change, negative = inhibition is -74% (active).

As for `O=C(OCC(O)CO)c1ccccc1Nc1ccnc2c(C(F)(F)F)cccc12` (stereo not given), the activity change, negative = inhibition is -23.3% (inactive).

In the case of `CC(C)N(C(=O)CSc1nnc(NC2CC2)s1)c1ccccc1`, the activity change, negative = inhibition was -4.86% (inactive).

For the molecule `CN1CCN(c2oc(-c3ccc(COc4ccc(Cl)cc4)o3)nc2C#N)CC1`, the activity change, negative = inhibition is -10.5% (inactive).

As for `Cc1cc(C)cc(NC(=O)Cn2nc(N3CCN(c4ccccc4)CC3)ccc2=O)c1`, the activity change, negative = inhibition is -7.03% (inactive).

Turning to `CCOC(=O)c1c(C)oc2nc(C)nc(N(CC(C)C)CC(C)C)c12`, the activity change, negative = inhibition was -27.5% (inactive).

As for `Cn1cnnc1SCC(=O)Nc1ccc(N2CCOCC2)cc1`, the activity change, negative = inhibition was -11.8% (inactive).

For `CCOc1ccc(N2CC(c3nc4ccccc4n3CCOc3ccc(OC)cc3)CC2=O)cc1` (stereo not given), the activity change, negative = inhibition was -13% (inactive).

Regarding `COc1ccc(OC)c(CNC(=O)CN2C(=O)CCn3nc(-c4cn(C)c5ccccc45)cc32)c1`, the activity change, negative = inhibition is -2.73% (inactive).

`O=C(Nc1nc(-c2ccco2)c(-c2ccco2)s1)c1ccco1`: the activity change, negative = inhibition is -61.6% (active).

For the molecule `COc1cccc(-c2noc(C3CCCN(C(=O)c4ccc(F)cc4)C3)n2)c1` (stereo not given), the activity change, negative = inhibition is -66.4% (active).

In the case of `O=S(=O)(NCCS(=O)(=O)N1CCN(c2ccccc2)CC1)c1ccc(F)cc1`, the activity change, negative = inhibition is -74.9% (active).

`O=C(O)c1ccc(N/N=C/c2cn(-c3ccccc3)nc2-c2cccs2)cc1`: the activity change, negative = inhibition is -105% (active).

For the molecule `CCOCC(=O)NCc1ccc2c(c1)cc(C)n2C`, the activity change, negative = inhibition is -74.1% (active).

With `Fc1cnc(N2CCOCC2)nc1NCc1ccccc1`, the activity change, negative = inhibition is 11.7% (inactive).

Take `Cc1ccc(NC(=O)CCCn2c(=O)c3cccn3c3ccccc32)cc1Cl`: the activity change, negative = inhibition is -24.4% (inactive).

Consider `c1ccc(CN=C2Nc3ccccc3CS2)nc1`, for which the activity change, negative = inhibition was -70.7% (active).

Consider `CC(C)c1ccc(NC(=O)c2ccc3c(O)c(S(=O)(=O)c4ccccc4)c(=O)[nH]c3c2)cc1`, for which the activity change, negative = inhibition was -14% (inactive).

For the molecule `O=C(NCCS(=O)(=O)N1CCN(c2ccc(F)cc2)CC1)c1ccccc1Br`, the activity change, negative = inhibition was -4.07% (inactive).

On to `CCCCN1C(=O)C(C)=C(C)C1OCCc1ccc(OC)c(OC)c1` (stereo not given), for which the activity change, negative = inhibition was -1.03% (inactive).

For `O=C(OCc1ccccc1)c1ccc(O)cc1`, the activity change, negative = inhibition is 3.77% (inactive).

Regarding `CN1CC[C@H](c2c(O)cc(O)c3c(=O)cc(-c4ccccc4Cl)oc23)[C@H](O)C1`, the activity change, negative = inhibition is -7.55% (inactive).

Take `O=C(N/N=C\c1cc2c(cc1Cl)OCO2)c1ccc(Br)s1`: the activity change, negative = inhibition is 5.05% (inactive).

As to `Cc1cccc(N2CCN(c3c(CN4CCCC4)c(=O)oc4ccccc34)CC2)c1C`, the activity change, negative = inhibition is -2.93% (inactive).

Take `O=C(c1ccco1)n1nc(-c2ccc(Cl)cc2)nc1NCc1ccccc1`: the activity change, negative = inhibition is -6.49% (inactive).

In the case of `O=C(COC(=O)c1ccccn1)NNC(=O)c1ccc(Br)cc1`, the activity change, negative = inhibition is -5.4% (inactive).

`CC(=O)Nc1cccc(C(=O)OCC(=O)Nc2nnc(-c3ccccc3)o2)c1`: the activity change, negative = inhibition is -4.64% (inactive).

Turning to `Cc1ccnc(SCC(N)=O)n1`, the activity change, negative = inhibition was -83.8% (active).

For the molecule `CC(C)(C)c1ccc(S(=O)(=O)Nc2ccc(O)c(Sc3nc4ccccc4s3)c2)cc1`, the activity change, negative = inhibition was -31% (inactive).

For `Cc1cccc(-n2ncc(C(=O)N3CCN(c4ccc(Cl)cc4)CC3)c2C2CCN(C(=O)OC(C)(C)C)CC2)c1`, the activity change, negative = inhibition was -19.9% (inactive).

On to `FC(F)(F)c1cccc(N/N=C/c2ccccc2)c1`, for which the activity change, negative = inhibition was 6.38% (inactive).

As to `CCOC(=O)c1[nH]c(C)c(CCC(=O)N2CCN(c3ccccc3)CC2)c1C`, the activity change, negative = inhibition was -8.52% (inactive).

Turning to `Cc1ccc(CCNC(=O)c2nnc(Cc3cccc(F)c3)o2)cc1`, the activity change, negative = inhibition was -3.15% (inactive).

Source of the values: PubChem BioAssay AID1259400 (National Center for Advancing Translational Sciences (NCATS), 2018).
